# Measured values reported in PubChem BioAssay AID1986 (Sanford-Burnham Center for Chemical Genomics, 2009).
# About 890 (0.31%) of roughly 290,000 compounds were called active. Rule as the data show it: active = inhibition mostly above about 52% (no sharp cut-off); inactive = mostly below about 76%. Shown is part of a subset that was picked to be rich in actives.
# Assay: inhibitors of HIV fusion peptide binding, primary screen, biochemical, uHTS, fluorescence dequenching (AID 1986)
# Conditions: cell-free peptide binding, 30 min, stronger effect = higher value
# [1] = measured here: repeat confirmation average inhibition, at 18.6 µM
SMILES,inhibition (at 20 µM),inhibition [1] [%]
Cc1cc(NC(=S)N(Cc2ccc(Br)cc2)Cc2ccc(C(=O)O)cc2)ccc1Cl,59.2% (active),–
O=C(/C=C/c1cc([N+](=O)[O-])ccc1OC(F)F)Nc1cccc2ccccc12,1.3% (inactive),–
CC(=O)c1ccc(NC(=O)CCCN2C(=O)/C(=C/C(C)=C/c3ccccc3)SC2=S)cc1,3.3% (inactive),–
Cc1ccc(S(=O)(=O)N(CC(=O)Nc2ccccc2C(=O)O)c2cccc(Cl)c2C)cc1,52% (active),–
O=C(O)C(Cc1ccccc1)N1C(=O)/C(=C/c2cccc3ccccc23)SC1=S (configuration not stated),52.6% (active),–
CCOC(=O)c1cnc2c(ccc3ccccc32)c1NCCN(C)C,-0.1% (inactive),–
CCCOc1ccc(-c2nn(-c3ccccc3)cc2/C=C2\SC(=S)N(C3CCS(=O)(=O)C3)C2=O)cc1 (configuration not stated),-1.7% (inactive),–
CCn1ncc(Cl)c1C(=O)Nc1cc([N+](=O)[O-])ccc1OC,0.4% (inactive),–
O=C(O)/C=C/C(=O)N(CC1CCCO1)C1CC(=O)N(c2c(Cl)cccc2Cl)C1=O (configuration not stated),7.8% (inactive),–
CCCCc1nc2cc(C(=O)N3CCNC(=O)C3)ccc2o1,0.8% (inactive),–
COc1cc(C(=O)NC(C)CCc2ccccc2)cc(OC)c1OC (configuration not stated),-1.1% (inactive),–
CCOc1cc(/C=C2\SC(=Nc3ccc(F)cc3)N(c3ccc(F)cc3)C2=O)ccc1OCC(=O)O,41.5% (inactive),–
COc1ccc2c(=O)cc(-c3ccccc3F)oc2c1,-1.9% (inactive),–
COc1ccccc1N1C(=O)C2C(C(=O)c3ccccc3)=NN(c3ccccc3OC)C2C1=O (configuration not stated),59.5% (inactive),13.2
O=C(Nc1cccc(C(=O)N2CCCCC2)c1)c1ccccc1Br,-1.4% (inactive),–
COc1cc(NC(=O)c2cnn3c(C(F)F)cc(C4CC4)nc23)c(OC)cc1Cl,-0.3% (inactive),–
Cc1c(Cl)cccc1NC(=O)N1CCCC1,0.6% (inactive),–
COc1ccc(OC)c(N=Cc2c(O)c3ccccc3oc2=O)c1,37.7% (inactive),–
O=C(O)C1Nc2c(O)cc(Cl)c([N+](=O)[O-])c2C2C=CCC12 (configuration not stated),66.8% (inactive),41
COC(=O)c1nn(-c2ccccc2)c(Sc2ccc(OC)cc2)c1/C=N/O,2.7% (inactive),–

SMILES,inhibition (at 20 µM),inhibition [1] [%]
O=C(CN1C(=O)NC2(CCCCCCC2)C1=O)N1CCN(C(=O)c2ccco2)CC1,1.6% (inactive),–
C[n+]1ccc(/C=C/c2ccccc2O)c2ccccc21,1.2% (inactive),–
CCc1oc2ccccc2c1C(=O)CCN1CCCCC1,-3.9% (inactive),–
Cn1nnnc1SCc1ccccc1F,2.4% (inactive),–
CC(=O)c1sc(NS(=O)(=O)c2ccc(C)cc2)nc1-c1ccccc1,19.8% (inactive),–
Cc1ccccc1C(=O)NC1CCN(CC(=O)Nc2nccs2)CC1,2.2% (inactive),–
COc1cc(COCC(O)CN2CCOCC2)cc(OC)c1OC (configuration not stated),-2.1% (inactive),–
CC(CCC(=O)O)C1CC[C@H]2C3CCC4CC(=O)CCC4(C)[C@H]3CC(=O)C12C (some centres not stated),-1.2% (inactive),–
CCOC(=O)/C(=C/C=C1\Sc2ccccc2N1CC)C(C)=O,114% (active),145
Cc1cc(N2C(=O)C(O)=C(C(=O)c3ccco3)C2c2ccc([N+](=O)[O-])cc2)no1 (configuration not stated),1.4% (inactive),–
N#Cc1c(-c2cccc(Br)c2)cc(-c2ccco2)[nH]c1=O,81.5% (active),–
CCOC(=O)COc1ccc(/C=C2/SC(=Nc3ccccc3)N(Cc3cccnc3)C2=O)cc1OC,-2.8% (inactive),–
CCOC(=O)/C(C#N)=C\c1ccc(N2CCN(C)CC2)cc1,4% (inactive),–
Cc1cc(Sc2nc(N)ncc2[N+](=O)[O-])ncn1,-1.5% (inactive),–
CCCN1CC=C2C(C#N)=C(N)C(C#N)(C#N)C(c3cccc(OC)c3OC)C2C1 (configuration not stated),67.5% (active),–
CN(C)c1ncc(/C=C2/C(=O)NC(=S)N(C3CCCCC3)C2=O)cn1,32.3% (inactive),–
CCOC(=O)C1(Cc2ccccc2)CCCN(Cc2cnn(CC)c2)C1 (configuration not stated),-1.6% (inactive),–
NS(=O)(=O)c1ccc(Nc2nc3ccccc3nc2NS(=O)(=O)c2cccc([N+](=O)[O-])c2)cc1,69.6% (active),–
O=C(N/N=C/c1cc(Br)cc(Br)c1O)c1ccncc1,103% (active),59.2
CCCCCCn1c(=O)[nH]c2nc3cc(N)c(C)cc3nc2c1=O,38.8% (inactive),–

SMILES,inhibition (at 20 µM),inhibition [1] [%]
CCN1CCN(CC(O)COc2ccc(Cl)cc2)CC1 (configuration not stated),-1.2% (inactive),–
CC1=NN(c2ccc(C)cc2)C(=O)/C1=C/c1ccc(-c2cc([N+](=O)[O-])ccc2O)o1,45.2% (inactive),–
CCOC(=O)c1c(-c2ccccc2)csc1NC(=O)/C(C#N)=C/c1ccc(O)c(OC)c1,78.2% (active),53.4
COc1ccc(NC(=O)CCCN2C(=O)/C(=C\c3ccco3)SC2=S)cc1,33.7% (inactive),–
Cc1onc(-c2ccccc2Cl)c1C(=O)N1CCCc2ccccc21,-0.5% (inactive),–
O=C(O)c1ccc(/C=N/NC(=O)c2cc(-c3ccc4c5c(cccc35)CC4)n[nH]2)cc1,61.2% (inactive),7
Cc1nc2ccc(S(=O)(=O)Nc3cc(-c4nc5cccnc5s4)ccc3C)cc2s1,3.9% (inactive),–
COCCN1C(=O)N(c2cccc(C)c2)C(=O)C1CC(=O)Nc1cc(OC)cc(OC)c1 (configuration not stated),0.1% (inactive),–
CCCCCCc1cc2cc(-c3nnc(-c4ccccc4OC)o3)c(=O)oc2cc1O,81.8% (inactive),45.4
Cc1ccc2c(c1)NC(=O)c1cc([N+](=O)[O-])ccc1O2,2.5% (inactive),–
O=[N+]([O-])c1cc(Cl)cc(/C=N/Nc2nc3ccccc3s2)c1O,31.5% (inactive),–
Cc1c(NC(=O)c2ccc(Cl)s2)c(=O)n(-c2ccccc2)n1C,0.5% (inactive),–
O=C(COc1ncnc2ccccc12)Nc1cc([N+](=O)[O-])ccc1Cl,-0.3% (inactive),–
CC(C)Cn1c(N)c(C(=O)COC(=O)c2ccncc2)c(=O)n(C)c1=O,0.1% (inactive),–
O=C1OC(c2cccs2)=N/C1=C\c1ccc(-c2cccc(Cl)c2)o1,55.7% (inactive),21.2
COc1cc(/C=N/NC(N)=O)cc([N+](=O)[O-])c1O,-1.1% (inactive),–
CCOC(=O)CNC(=O)CNC(=O)Cn1ccc2ccccc2c1=O,-0.8% (inactive),–
O/N=C\c1ccc2noc(-c3ccc(Cl)cc3)c2c1,0% (inactive),–
O=C(NCCCCc1ccccc1)c1cccc([N+](=O)[O-])c1,0.7% (inactive),–
